In PubChem BioAssay (Tox21):
Values without a mark were called inactive. Inconclusive results are not listed. Where a call stands in place of a potency, no number is given. Active and inactive are the calls of the source. Unless noted, calls come from the whole dose curve; as a rule, active = well fitted curve in the direction sought with a large enough effect in the repeat runs; inconclusive = weak or mixed curves; inactive = no such curve, though single readings can be large; an effect the other way counts as inactive or inconclusive.

Tests used:
[1] = target: Thyrotropin receptor (Homo sapiens) (UniProt P16473); assay: qHTS assay to identify small molecule agonists of the thyroid stimulating hormone receptor (TSHR) signaling pathway (AID 1224843; calls by dose curve; note: nearly all actives have a fitted effect of over 45% in size; note: potency is the fitted concentration of half-maximal effect)
Sequence of Thyrotropin receptor (Homo sapiens) (P16473 whole entry, looked up): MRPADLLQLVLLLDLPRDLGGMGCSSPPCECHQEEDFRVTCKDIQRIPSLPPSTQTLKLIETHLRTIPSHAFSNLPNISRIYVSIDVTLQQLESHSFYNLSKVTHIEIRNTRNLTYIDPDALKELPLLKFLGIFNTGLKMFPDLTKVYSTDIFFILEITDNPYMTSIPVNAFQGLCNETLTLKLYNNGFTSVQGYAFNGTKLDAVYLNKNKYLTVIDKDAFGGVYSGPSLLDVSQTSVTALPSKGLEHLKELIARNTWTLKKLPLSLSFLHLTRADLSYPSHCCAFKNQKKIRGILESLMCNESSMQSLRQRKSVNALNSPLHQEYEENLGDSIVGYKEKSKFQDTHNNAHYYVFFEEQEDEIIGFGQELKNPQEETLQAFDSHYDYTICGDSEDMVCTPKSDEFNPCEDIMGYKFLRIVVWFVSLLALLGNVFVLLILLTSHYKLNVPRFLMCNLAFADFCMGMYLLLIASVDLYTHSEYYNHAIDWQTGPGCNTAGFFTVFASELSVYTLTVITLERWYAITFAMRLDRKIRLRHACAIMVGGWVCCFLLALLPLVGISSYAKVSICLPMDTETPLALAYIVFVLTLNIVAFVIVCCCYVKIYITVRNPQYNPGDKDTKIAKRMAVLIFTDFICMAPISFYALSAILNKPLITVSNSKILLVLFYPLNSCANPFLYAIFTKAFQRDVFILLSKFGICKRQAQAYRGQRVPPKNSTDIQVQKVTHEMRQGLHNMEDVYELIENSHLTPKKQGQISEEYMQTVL
Summary of the method: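 Cell line HEK293 with TSHR; density 800/well. Exposure 30 min RT. Readout HTRF cAMP (cAMP-d2/anti-cAMP-cryptate), 1 h RT before reading.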

[2] = qHTS assay to identify small molecule agonists of the hypoxia (HIF-1) signaling pathway - cell viability counter screen (AID 1224844; calls by dose curve; note: nearly all actives have a fitted effect of over 50% in size)
Summary of the method: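 ME-180 HRE-bla cells, 2,000/well, 0.5% dialyzed FBS; 5 hr settle, 17 hr compound at 37C/5% CO2; CCF4-AM reporter read first, then CellTiter-Glo luminescence after 30 min RT.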

[3] = qHTS assay to identify small molecule agonists of H2AX (AID 1224845; active = well fitted activation curve with a large enough effect in the signal ratio in the repeat runs, not every such curve was filed as active; the % refers to the signal ratio)
Summary of the method: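 Wild-type CHO-K1 cells plated overnight, then exposed 3 hr at 37C to compounds at 15 concentrations (0.76% DMSO). Lysed, then HTRF anti-pH2AX(S139)-cryptate/anti-H2AX-d2 detection after 24 hr at room temperature; emissions 665 and 620 nm.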

[4] = qHTS assay to identify small molecule agonists of the hypoxia (HIF-1) signaling pathway (AID 1224846; active = well fitted activation curve with a large enough effect in the signal ratio in the repeat runs, not every such curve was filed as active; the % refers to the signal ratio)
Summary of the method: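 Cell line: CellSensor HRE-bla ME-180; 2,000 cells/well; 0.5% dialyzed FBS; 5 h preincubation; DMSO compound pin transfer; 17 h, 37C, 5% CO2; CCF4-AM added; bla FRET signal scored for activation.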

[5] = qHTS assay to identify small molecule agonists of H2AX - cell viability counter screen (AID 1224847; calls by dose curve; note: top concentration of the series differs between compounds; nearly all actives have a fitted effect of over 30% in size)
Summary of the method: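 Read-out: CellTiter-Glo luminescence, 30 min RT. Cells: wild-type CHO-K1, 1000/well, 10% FBS, plated overnight at 37C. Treatment: 15 concentrations, 3 hr, 37C, 0.76% DMSO.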

[6] = qHTS RealTime-Glo MT Cell Viability Assay in HepG2 cells - 24 hour (AID 1224867); note: nearly all actives have a fitted effect of over 50% in size
Summary of the method: (§1)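 Cell number in HepG2 cultures estimated from NanoLuc luminescence generated by metabolic reduction of a prosubstrate by living cells. The homogeneous, nonlytic format allowed repeated reads at 0, 8, 16, 24, 32 and 40 h of compound exposure.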

[7] = qHTS RealTime-Glo MT Cell Viability Assay in HEK293 cells - 32 hour (AID 1224868); note: top concentration of the series differs between compounds; nearly all actives have a fitted effect of over 50% in size
Summary of the method: (§2)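 Homogeneous bioluminescent viability format in HEK293 cells (600 cells/well). Following 5 h at 37 C/5% CO2, 23 nL compound was pintooled; the signal was measured repeatedly during 40 h incubation.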

[8] = A CellTox Green Cytotoxicity Assay to monitor cytotoxicity in HEK293 cells - 0 hour (AID 1224869); note: nearly all actives have a fitted effect of over 50% in size
Summary of the method: (§3)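 Nonlytic real-time cytotoxicity: HEK293 + CellTox Green reagent plated, 5 h preincubation, pintool compound addition (23 nL in DMSO), 37 C for 40 h, fluorescence measured at successive time points.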

[9] = qHTS RealTime-Glo MT Cell Viability Assay in HepG2 cells - 40 hour (AID 1224870); note: nearly all actives have a fitted effect of over 50% in size
Summary of the method: (§4)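 HepG2 cells mixed with RealTime-Glo MT reagents (NanoLuc plus cell-permeant prosubstrate) were seeded at 600 cells/well, incubated 5 h at 37 C/5% CO2, then pinned with compounds in DMSO; nonlytic luminescence tracked viability during 40 h treatment.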

[10] = A CellTox Green Cytotoxicity Assay to monitor cytotoxicity in HEK293 cells - 40 hour (AID 1224871); note: nearly all actives have a fitted effect of over 45% in size
Summary of the method: as §3

[11] = qHTS RealTime-Glo MT Cell Viability Assay in HEK293 cells - 16 hour (AID 1224872)
Summary of the method: as §2

[12] = qHTS RealTime-Glo MT Cell Viability Assay in HepG2 cells - 8 hour (AID 1224873); note: nearly all actives have a fitted effect of over 55% in size
Summary of the method: as §4

[13] = qHTS RealTime-Glo MT Cell Viability Assay in HEK293 cells - 40 hour (AID 1224874); details: RealTime-Glo luminescence; max response: stronger effect = lower value; note: nearly all actives have a fitted effect of over 50% in size
Summary of the method: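 Cells were seeded together with NanoLuc luciferase and a prosubstrate that viable cells reduce to a luciferase substrate. After a 5 h incubation at 37 C/5% CO2, compounds were added and luminescence was measured repeatedly during 40 h of treatment.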

[14] = A CellTox Green Cytotoxicity Assay to monitor cytotoxicity in HEK293 cells - 24 hour (AID 1224875); note: nearly all actives have a fitted effect of over 45% in size
Summary of the method: as §3

[15] = A CellTox Green Cytotoxicity Assay to monitor cytotoxicity in HepG2 cells - 16 hour (AID 1224876); note: nearly all actives have a fitted effect of over 45% in size
Summary of the method: (§5)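 Read-out is fluorescence of a cyanine dye excluded from live cells that stains DNA of dead HepG2 cells, with signal proportional to cytotoxicity. Plates were read at 0, 8, 16, 24, 32 and 40 h after compound addition.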

[16] = qHTS RealTime-Glo MT Cell Viability Assay in HepG2 cells - 32 hour (AID 1224877); note: nearly all actives have a fitted effect of over 55% in size
Summary of the method: as §1

[17] = A CellTox Green Cytotoxicity Assay to monitor cytotoxicity in HepG2 cells - 24 hour (AID 1224878); note: nearly all actives have a fitted effect of over 45% in size
Summary of the method: as §5

[18] = A CellTox Green Cytotoxicity Assay to monitor cytotoxicity in HepG2 cells - 40 hour (AID 1224879); note: nearly all actives have a fitted effect of over 40% in size
Summary of the method: as §5

[19] = qHTS assay to identify small molecule antagonists of the estrogen related receptor (ERR) signaling pathway from Tox21 library (AID 1224848); note: nearly all actives have a fitted effect of over 50% in size
Summary of the method: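 Screening used an ERR reporter line supplied by NTP, exposed for 18 h at 37 C to library compounds delivered in DMSO. Signal was luciferase luminescence developed with ONE-Glo at room temperature for 30 min.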

[20] = qHTS assay to identify small molecule agonists of the estrogen related receptor (ERR) signaling pathway from Tox21 library (AID 1224849; calls by dose curve; note: nearly all actives have a fitted effect of over 15% in size); details: ERR reporter cell line, ONE-Glo luciferase, 18 h; at 92.4 µM (top of the series) unless noted
Summary of the method: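 ERR cells, 6 h pre-incubation 37 C/5% CO2; cpd in DMSO pinned; 18 h 37 C; ONE-Glo added, 30 min RT; luminescence read. Agonist mode, qHTS.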

SMILES: CCCCCCCCN
- Potency [1]: inactive
- Potency [2]: inactive
- Potency [3]: inactive
- outcome [4]: inactive
- Potency [5]: inactive
- Potency [6]: inactive
- Potency [7]: inactive
- Potency [8]: inactive
- Potency [9]: inactive
- Potency [10]: inactive
- Potency [11]: inactive
- Potency [12]: inactive
- max response [13]: -0.288%
- Potency [14]: inactive
- Potency [15]: inactive
- Potency [16]: inactive
- Potency [17]: inactive
- Potency [18]: inactive

SMILES: CN(C)CCN1C(=O)c2ccccc2N(C)c2ccccc21
- Potency [1]: inactive
- Potency [2]: inactive
- Potency [3]: inactive
- outcome [4]: inactive
- Potency [5]: inactive
- Potency [6]: inactive
- Potency [7]: inactive
- Potency [9]: inactive
- Potency [10]: inactive
- Potency [11]: inactive
- Potency [12]: inactive
- Potency [14]: inactive
- Potency [15]: inactive
- Potency [16]: inactive
- Potency [17]: inactive
- Potency [18]: inactive

SMILES: CC(C)C(O)(c1ccc(OC(F)(F)F)cc1)c1cncnc1 (configuration not stated)
- Potency [1]: 48.4 µM (active)
- Potency [2]: inactive
- Potency [3]: inactive
- outcome [4]: inactive
- Potency [5]: inactive
- Potency [6]: inactive
- Potency [9]: inactive
- Potency [10]: inactive
- Potency [12]: inactive
- Potency [14]: inactive
- Potency [15]: inactive
- Potency [17]: inactive
- Potency [18]: inactive

SMILES: C=COCC(C)C
- Potency [1]: inactive
- Potency [2]: inactive
- Potency [3]: inactive
- outcome [4]: inactive
- Potency [5]: inactive
- Potency [19]: inactive
- activity change, positive = activation [20]: -0.119%
- Potency [8]: inactive
- Potency [9]: inactive
- Potency [12]: inactive
- Potency [14]: inactive
- Potency [15]: inactive
- Potency [16]: inactive
- Potency [17]: inactive
- Potency [18]: inactive

SMILES: CCCC(=O)C(=O)O
- Potency [1]: inactive
- Potency [2]: inactive
- Potency [3]: inactive
- outcome [4]: inactive
- Potency [5]: inactive
- Potency [6]: inactive
- Potency [7]: inactive
- Potency [8]: inactive
- Potency [9]: inactive
- Potency [10]: inactive
- Potency [11]: inactive
- Potency [12]: inactive
- max response [13]: 13.4%
- Potency [14]: inactive
- Potency [16]: inactive
- Potency [17]: inactive
- Potency [18]: inactive

SMILES: CC(=O)Nc1ccc(C)cc1C
- Potency [1]: inactive
- Potency [2]: inactive
- Potency [3]: inactive
- outcome [4]: inactive
- Potency [5]: inactive
- Potency [19]: inactive
- activity change, positive = activation [20]: 0.262%
- Potency [6]: inactive
- Potency [7]: inactive
- Potency [8]: inactive
- Potency [9]: inactive
- Potency [11]: inactive
- Potency [12]: inactive
- max response [13]: -0.695%
- Potency [14]: inactive
- Potency [16]: inactive
- Potency [17]: inactive
- Potency [18]: inactive

SMILES: C[C@@H](O)[C@H]1C(=O)N2C(C(=O)O)=C([C@H]3CCCO3)S[C@H]12
- Potency [1]: inactive
- Potency [2]: inactive
- Potency [3]: inactive
- outcome [4]: inactive
- Potency [5]: inactive
- Potency [6]: inactive
- Potency [7]: inactive
- Potency [8]: inactive
- Potency [9]: inactive
- Potency [10]: inactive
- Potency [11]: inactive
- Potency [12]: inactive
- Potency [14]: inactive
- Potency [15]: inactive
- Potency [16]: inactive
- Potency [17]: inactive
- Potency [18]: inactive

SMILES: O=C(O)c1ccc(OCCCOc2ccc(C(=O)O)cc2)cc1
- Potency [1]: inactive
- Potency [2]: inactive
- Potency [3]: inactive
- outcome [4]: inactive
- Potency [5]: inactive
- Potency [19]: inactive
- activity change, positive = activation [20]: 7.07% [at 42.5 µM]
- Potency [7]: inactive
- Potency [9]: inactive
- Potency [10]: inactive
- Potency [11]: inactive
- Potency [12]: inactive
- max response [13]: 1.73%
- Potency [14]: inactive
- Potency [15]: inactive
- Potency [16]: inactive
- Potency [17]: inactive
- Potency [18]: inactive
